# The supplement of paper PMC8728848
# The full list was thinned out, with the strongest signals kept by preference.
# B1: CSA (Cytisus scoparius), P29257 (protein)
# chain: SEELSFSFTKFKTDQKNLILQRDALITPTGKLQLTTVENGKPAAYSLGRALYSTPIHIWDKSTGDEASFATFFSFVISDAPNPSTAATDGLAFFLAPADTQPQSAGGYLGLFEKDSSYNSSNQIVAVEFDTYYNSAWDPQTNPHIGIDVNTIKSKKVSSWGFKNGNVATVLITYQPSSKSLVASLVYPSGQTSDKTSYIISANVDLKATVPEWVRIGFSATTGQTDNYIETHDILSWSFKSKLPATKN
# B2: CM2 (Cordyceps militaris) (protein)
# chain: MEIAEQNVGKSCAIVNLIPPKEGSNIWTAKQVTIARNLPPNRGTGRHQIDWSFGPVKVTGYVDTTNWEIGVTVSIMGIDLGTVYGNLRDGVVLNVDLFLAKGQVRFYLKNGNEVWVHLSVEIRFDGKFEGDYKIITV
# Key:
# Assay in all cases: glycan array binding signal (z-score within array); higher = stronger binding
# Settings in all cases: glycan notation: IUPAC condensed, linker removed
# [1] = target: Fuc(a1-2)Gal(b1-3)GalNAc(b1-4)[Neu5Ac(a2-3)]Gal(b1-4)Glc
# Procedure, shortened: (§1)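 From the Consortium for Functional Glycomics database, 3228 arrays were curated, keeping only those whose protein sequence was available. Binding is given as a within-array Z-score averaged across arrays sharing a protein sequence and across linkers. Negative Z-scores can be read as non-binding.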
# [2] = target: Fuc(a1-2)Gal6S(b1-3)GlcNAc6S
# Procedure, shortened: as §1
# [3] = target: Fuc(a1-2)[Gal(a1-3)]Gal(b1-4)[Fuc(a1-3)]Glc
# Procedure, shortened: as §1
# [4] = target: Fuc(a1-2)[GalNAc(a1-3)]Gal(b1-3)GlcNAc(b1-6)GalNAc
# Procedure, shortened: as §1
# [5] = target: Fuc(a1-2)[GalNAc(a1-3)]Gal(b1-4)GlcNAc(b1-3)Gal(b1-4)GlcNAc(b1-3)Gal(b1-4)GlcNAc
# Procedure, shortened: as §1
# [6] = target: Fuc(a1-2)[GalNAc(b1-3)]Gal
# Procedure, shortened: as §1
# [7] = target: Fuc(a1-3)[Gal3S(b1-4)]Glc
# Procedure, shortened: as §1
# Fuc(b1-3)GlcNAc = target: Fuc(b1-3)GlcNAc
# Procedure, shortened: as §1
# Gal(a1-3)Gal(b1-4)Glc = target: Gal(a1-3)Gal(b1-4)Glc
# Procedure, shortened: as §1
# [8] = target: Gal(a1-3)[Gal(a1-4)]Gal(b1-4)GlcNAc
# Procedure, shortened: as §1
# [9] = target: Gal(a1-4)Gal(b1-4)GlcNAc(b1-2)Man(a1-3)[Gal(a1-4)Gal(b1-4)GlcNAc(b1-2)Man(a1-6)]Man(b1-4)GlcNAc(b1-4)GlcNAc
# Procedure, shortened: as §1
# Gal(b1-3)GalNAc = target: Gal(b1-3)GalNAc
# Procedure, shortened: as §1
# [10] = target: Gal(b1-3)GalNAc(b1-3)Gal(a1-4)Gal(b1-4)Glc
# Procedure, shortened: as §1
# [11] = target: Gal(b1-3)GlcNAc(b1-3)Gal(b1-4)GlcNAc(b1-2)Man(a1-3)[Gal(b1-3)GlcNAc(b1-3)Gal(b1-4)GlcNAc(b1-2)Man(a1-6)]Man(b1-4)GlcNAc(b1-4)GlcNAc
# Procedure, shortened: as §1
# [12] = target: Gal(b1-4)GlcNAc(b1-3)Gal(b1-4)GlcNAc(b1-3)GalNAc
# Procedure, shortened: as §1
# [13] = target: Gal(b1-4)GlcNAc(b1-3)GalNAc
# Procedure, shortened: as §1
# Gal3S6S(b1-4)GlcNAc = target: Gal3S6S(b1-4)GlcNAc
# Procedure, shortened: as §1
# GalNAc(a1-3)Gal = target: GalNAc(a1-3)Gal
# Procedure, shortened: as §1
# GalNAc(b1-3)Gal = target: GalNAc(b1-3)Gal
# Procedure, shortened: as §1
# [14] = target: GalNAc(b1-3)Gal(a1-4)Gal(b1-4)GlcNAc
# Procedure, shortened: as §1
# [15] = target: GalNAc(b1-3)Gal(a1-4)Gal(b1-4)GlcNAc(b1-3)Gal(b1-4)Glc
# Procedure, shortened: as §1
# [16] = target: GalNAc(b1-3)Gal(a1-6)Gal(b1-4)Glc
# Procedure, shortened: as §1
# GalNAc(b1-4)GlcNAc = target: GalNAc(b1-4)GlcNAc
# Procedure, shortened: as §1
# [17] = target: GalNAc(b1-4)GlcNAc(b1-2)Man
# Procedure, shortened: as §1
# [18] = target: GalNAc(b1-4)GlcNAc(b1-2)Man(a1-3)[GalNAc(b1-4)GlcNAc(b1-2)Man(a1-6)]Man(b1-4)GlcNAc(b1-4)GlcNAc
# Procedure, shortened: as §1
# [19] = target: GalNAc(b1-4)GlcNAc(b1-3)GalNAc(b1-4)GlcNAc
# Procedure, shortened: as §1
# GalNAc(b1-4)GlcNAc6S = target: GalNAc(b1-4)GlcNAc6S
# Procedure, shortened: as §1
# [20] = target: Glc(a1-4)Glc(a1-4)Glc(a1-4)Glc
# Procedure, shortened: as §1
# [21] = target: GlcNAc(b1-2)Man(a1-3)[GlcNAc(b1-2)Man(a1-6)]Man(b1-4)GlcNAc(b1-4)[Fuc(a1-6)]GlcNAc
# Procedure, shortened: as §1
# [22] = target: GlcNAc(b1-2)Man(a1-3)[GlcNAc(b1-4)][GlcNAc(b1-2)Man(a1-6)]Man(b1-4)GlcNAc(b1-4)GlcNAc
# Procedure, shortened: as §1
# [23] = target: GlcNAc(b1-2)[GlcNAc(b1-4)]Man(a1-3)[GlcNAc(b1-4)][GlcNAc(b1-2)[GlcNAc(b1-6)]Man(a1-6)]Man(b1-4)GlcNAc(b1-4)[Fuc(a1-6)]GlcNAc
# Procedure, shortened: as §1
# [24] = target: GlcNAc(b1-4)Gal(b1-4)GlcNAc
# Procedure, shortened: as §1
# [25] = target: Man(a1-2)Man(a1-3)[Man(a1-2)Man(a1-6)]Man
# Procedure, shortened: as §1
# [26] = target: Man(a1-2)Man(a1-6)[Man(a1-3)]Man(a1-6)[Man(a1-2)Man(a1-2)Man(a1-3)]Man
# Procedure, shortened: as §1
# [27] = target: Man(a1-3)[Man(a1-6)]Man(b1-4)GlcNAc(b1-4)GlcNAc
# Procedure, shortened: as §1
# [28] = target: Man(a1-3)[Man(a1-6)]Man(b1-4)GlcNAc(b1-4)[Fuc(a1-6)]GlcNAc
# Procedure, shortened: as §1
# [29] = target: Neu5Ac(a2-3)Gal(b1-3)GalNAc(b1-4)[Neu5Ac(a2-3)]Gal(b1-4)Glc
# Procedure, shortened: as §1
# [30] = target: Neu5Ac(a2-3)Gal(b1-3)GlcNAc(b1-6)GalNAc
# Procedure, shortened: as §1
# [31] = target: Neu5Ac(a2-3)Gal(b1-3)[Neu5Ac(a2-6)]GalNAc
# Procedure, shortened: as §1
# [32] = target: Neu5Ac(a2-3)Gal(b1-3)[Neu5Ac(a2-6)]GlcNAc(b1-3)[Fuc(a1-3)[Gal(b1-4)]GlcNAc(b1-6)]Gal(b1-4)Glc
# Procedure, shortened: as §1
# [33] = target: Neu5Ac(a2-3)Gal(b1-4)GlcNAc(b1-3)Gal(b1-4)GlcNAc(b1-3)GalNAc
# Procedure, shortened: as §1
# [34] = target: Neu5Ac(a2-6)Gal(b1-4)GlcNAc(b1-3)[Neu5Ac(a2-6)Gal(b1-4)GlcNAc(b1-6)]GalNAc
# Procedure, shortened: as §1
# [35] = target: Neu5Ac(a2-6)Gal(b1-4)GlcNAc(b1-6)GalNAc
# Procedure, shortened: as §1
# [36] = target: Neu5Ac(a2-8)Neu5Ac(a2-8)Neu5Ac(a2-8)Neu5Ac(a2-3)[GalNAc(b1-4)]Gal(b1-4)Glc
# Procedure, shortened: as §1
# [37] = target: Neu5Gc(a2-3)Gal(b1-3)[Fuc(a1-4)]GlcNAc
# Procedure, shortened: as §1
# [38] = target: Neu5Ac(a2-3)Gal(b1-4)GlcNAc(b1-3)Gal(b1-4)GlcNAc(b1-6)[Gal(b1-3)]GalNAc
# Procedure, shortened: as §1
# [39] = target: Neu5Ac(a2-3)Gal(b1-4)GlcNAc(b1-6)[Gal(b1-3)]GalNAc
# Procedure, shortened: as §1
# [40] = target: Neu5Ac(a2-3)Gal(b1-4)[Fuc(a1-3)]GlcNAc(b1-3)Gal
# Procedure, shortened: as §1
# [41] = target: Neu5Ac(a2-3)[GalNAc(b1-4)]Gal(b1-4)GlcNAc(b1-3)GalNAc
# Procedure, shortened: as §1
# [42] = target: Neu5Ac(a2-6)Gal(b1-4)GlcNAc
# Procedure, shortened: as §1
# [43] = target: Neu5Ac(a2-6)Gal(b1-4)GlcNAc(b1-2)Man
# Procedure, shortened: as §1
# [44] = target: Neu5Ac(a2-6)Gal(b1-4)GlcNAc(b1-2)Man(a1-3)[Man(a1-6)]Man(b1-4)GlcNAc(b1-4)GlcNAc
# Procedure, shortened: as §1
# [45] = target: Neu5Ac(a2-6)Gal(b1-4)GlcNAc(b1-2)[Neu5Ac(a2-6)Gal(b1-4)GlcNAc(b1-6)]Man(a1-6)[Neu5Ac(a2-6)Gal(b1-4)GlcNAc(b1-2)Man(a1-3)][GlcNAc(b1-4)]Man(b1-4)GlcNAc(b1-4)GlcNAc
# Procedure, shortened: as §1
# [46] = target: Neu5Ac(a2-6)Gal(b1-4)GlcNAc(b1-6)[Gal(b1-3)GlcNAc(b1-3)]Gal(b1-4)Glc
# Procedure, shortened: as §1
# [47] = target: Neu5Ac(a2-6)Gal(b1-4)GlcNAc6S
# Procedure, shortened: as §1
# Neu5Ac(a2-6)GalNAc = target: Neu5Ac(a2-6)GalNAc
# Procedure, shortened: as §1
# [48] = target: Neu5Ac(a2-8)Neu5Ac(a2-3)Gal(b1-4)Glc
# Procedure, shortened: as §1
# [49] = target: Neu5Ac(a2-8)Neu5Ac(a2-8)Neu5Ac(a2-3)[Gal(b1-3)GalNAc(b1-4)]Gal(b1-4)Glc
# Procedure, shortened: as §1
# [50] = target: Neu5Ac(a2-8)Neu5Gc(a2-3)Gal(b1-4)GlcNAc
# Procedure, shortened: as §1
binder,measurement,setting,value
B1,glycan array binding signal (z-score),[1],-0.177
same,glycan array binding signal (z-score),[2],-0.196
same,glycan array binding signal (z-score),[3],-0.201
same,glycan array binding signal (z-score),[4],-0.214
same,glycan array binding signal (z-score),[5],-0.012
same,glycan array binding signal (z-score),[6],4.5
same,glycan array binding signal (z-score),[7],-0.165
same,glycan array binding signal (z-score),Fuc(b1-3)GlcNAc,-0.186
same,glycan array binding signal (z-score),Gal(a1-3)Gal(b1-4)Glc,-0.157
same,glycan array binding signal (z-score),[8],-0.124
same,glycan array binding signal (z-score),[9],-0.162
same,glycan array binding signal (z-score),Gal(b1-3)GalNAc,-0.159
same,glycan array binding signal (z-score),[10],0.019
same,glycan array binding signal (z-score),[11],-0.157
same,glycan array binding signal (z-score),[12],0.306
same,glycan array binding signal (z-score),[13],-0.162
same,glycan array binding signal (z-score),Gal3S6S(b1-4)GlcNAc,-0.186
same,glycan array binding signal (z-score),GalNAc(a1-3)Gal,3.51
same,glycan array binding signal (z-score),GalNAc(b1-3)Gal,2.98
same,glycan array binding signal (z-score),[14],3.35
same,glycan array binding signal (z-score),[15],2.76
same,glycan array binding signal (z-score),[16],4.13
same,glycan array binding signal (z-score),GalNAc(b1-4)GlcNAc,6.99
same,glycan array binding signal (z-score),[17],8.12
same,glycan array binding signal (z-score),[18],3.25
same,glycan array binding signal (z-score),[19],12.4
same,glycan array binding signal (z-score),GalNAc(b1-4)GlcNAc6S,9.73
same,glycan array binding signal (z-score),[20],-0.19
same,glycan array binding signal (z-score),[21],-0.139
same,glycan array binding signal (z-score),[22],-0.238
same,glycan array binding signal (z-score),[23],-0.166
same,glycan array binding signal (z-score),[24],-0.213
same,glycan array binding signal (z-score),[25],-0.234
same,glycan array binding signal (z-score),[26],-0.179
same,glycan array binding signal (z-score),[27],-0.142
same,glycan array binding signal (z-score),[28],-0.225
same,glycan array binding signal (z-score),[29],-0.247
same,glycan array binding signal (z-score),[30],-0.235
same,glycan array binding signal (z-score),[31],-0.159
same,glycan array binding signal (z-score),[32],-0.146
same,glycan array binding signal (z-score),[33],-0.216
same,glycan array binding signal (z-score),[34],-0.172
same,glycan array binding signal (z-score),[35],-0.202
same,glycan array binding signal (z-score),[36],-0.149
same,glycan array binding signal (z-score),[37],-0.202
B2,glycan array binding signal (z-score),[33],3.11
same,glycan array binding signal (z-score),[38],-1.25
same,glycan array binding signal (z-score),[39],-0.406
same,glycan array binding signal (z-score),[40],0.036
same,glycan array binding signal (z-score),[41],0.919
same,glycan array binding signal (z-score),[42],-0.125
same,glycan array binding signal (z-score),[43],2.54
same,glycan array binding signal (z-score),[44],-0.907
same,glycan array binding signal (z-score),[45],-0.924
same,glycan array binding signal (z-score),[46],-1.25
same,glycan array binding signal (z-score),[47],-1.69
same,glycan array binding signal (z-score),Neu5Ac(a2-6)GalNAc,0.447
same,glycan array binding signal (z-score),[48],-0.496
same,glycan array binding signal (z-score),[49],-0.622
same,glycan array binding signal (z-score),[50],-1.52
